HEK293 tox = cytotoxicity counter-screen for GLP-1 receptor inverse agonists; HEK293 cAMP-luciferase reporter cells, luminescence, 24 h; AID 624418; 410,000 tested, 0.13% active; Potency, µM (top dose mostly 38.3 µM), hits mostly inhibitors;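 also: loss of luciferase light is scored as toxicity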
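Here, cytotoxicity is scored as loss of luminescence. The MLSMR collection was tested on cells seeded in medium containing 10% Nu serum, with a 24 hr compound exposure preceded by 12 hours of culture.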
Pin1 inhibitor = human Pin1 inhibition; Pin1 FP peptide displacement, HiFluor488, 10 min; Potency, µM (titrated, usually from 115 µM), hits mostly inhibitors; 390,000 tested, 0.009% active; active = well fitted inhibition curve with a large enough effect in the polarisation, with a control signal flat, not every such curve was filed as active; inconclusive = small, poorly fitted or top-dose-only effect, or effect the other way, or a change in a side signal; inactive = no such curve, though single readings can be large or run the other way; the % refers to the polarisation
Target sequence (Q13526 whole entry, looked up): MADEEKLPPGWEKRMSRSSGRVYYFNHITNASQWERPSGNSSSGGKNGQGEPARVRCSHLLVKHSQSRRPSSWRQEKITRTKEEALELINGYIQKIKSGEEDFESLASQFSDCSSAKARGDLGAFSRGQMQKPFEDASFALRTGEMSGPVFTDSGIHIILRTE
Tb PFK inh-1 = blocks T. brucei phosphofructokinase | 330,000 tested, 0.17% active | Potency, µM (series often up to 57.5 µM), hits mostly inhibitors | O15648 | AID 485367 | T. brucei PFK, ADP-Glo luminescence; also: nearly all actives have a fitted effect of over 60% in size
Target sequence (O15648 whole entry, looked up): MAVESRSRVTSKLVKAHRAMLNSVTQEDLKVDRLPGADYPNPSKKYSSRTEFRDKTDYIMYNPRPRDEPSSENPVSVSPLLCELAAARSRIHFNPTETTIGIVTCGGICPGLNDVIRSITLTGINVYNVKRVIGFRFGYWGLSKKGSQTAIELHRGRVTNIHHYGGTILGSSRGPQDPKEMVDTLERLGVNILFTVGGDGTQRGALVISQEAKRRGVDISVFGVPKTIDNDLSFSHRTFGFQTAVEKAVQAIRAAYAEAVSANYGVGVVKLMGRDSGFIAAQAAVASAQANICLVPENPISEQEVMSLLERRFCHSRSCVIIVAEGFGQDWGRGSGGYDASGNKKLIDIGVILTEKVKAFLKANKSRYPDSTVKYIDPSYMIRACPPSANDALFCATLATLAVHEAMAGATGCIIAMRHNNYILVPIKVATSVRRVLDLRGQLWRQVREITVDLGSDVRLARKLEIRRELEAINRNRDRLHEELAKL
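Compounds were pin-transferred as a titration series up to 57 uM into substrate buffer (0.5 mM F6P, 0.1 mM ATP, pH 8.0), then 1.25 nM PFK was added and reactions ran 45 min before ADP-Glo detection.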
GLP-1R agonist = activates the human GLP-1 receptor; P43220; HEK293 GLP-1R CRE-luciferase, luminescence, 4-6 h; cells express a hypersensitive GLP-1R form; Potency, µM (highest dose often 45.6 µM), hits mostly activators; 380,000 tested, 0.007% active
GLP1R inv ag = GLP-1 receptor (human) inverse agonism; Potency, µM (titrated, usually from 38.3 µM), most hits filed as inhibitors; AID 624417; P43220; HEK293 GLP-1R CRE-luciferase, luminescence, 24 h; GLP-1R form is constitutively active; 410,000 tested, 1.6% active; also: nearly all actives have a fitted effect of over 55% in size
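Seeding at 200 cells/uL, 12 h culture, 24 hr compound treatment, then luciferase reagent and a luminescence read; cells are HEK293 stably expressing a constitutively active GLP-1R plus cAMP-responsive luciferase.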
PGK inhibitor = inhibitors of T. brucei phosphoglycerate kinase; Potency, µM (titrated, usually from 57.5 µM), actives largely listed as inhibitors; P07378; AID 602233; 380,000 tested, 0.043% active; PGK/GAPDH coupled, Kinase-Glo luminescence, 60 min; also: nearly all actives have a fitted effect of over 60% in size
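Recombinant glycosomal PGK reaction used 1,3-bisphosphoglycerate generated in-well by GAPDH (100nM final) in 100mM TEA pH 7.6, 5mM MgCl2, 0.01% Tween-20. After 60 minutes at room temperature, ATP was read by Kinase-Glo Plus luminescence end-point.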
TbPFK ATP = orthogonal confirmation of T. brucei phosphofructokinase inhibitors; shares compounds with Tb PFK inh-1; Tb PFK enzyme, ATP depletion, Kinase-Glo Plus luminescence; Potency, µM (top dose mostly 57.5 µM); 1,100 tested, 47% active; AID 504636; calls by dose curve; also: nearly all actives have a fitted effect of over 60% in size
Tb PFK inh-2 = T. brucei PFK enzyme inhibition, hit validation; shares compounds with Tb PFK inh-1; purified T. brucei PFK, ADP-Glo luminescence, 45 min; Potency, µM (titrated, usually from 57.5 µM), most hits filed as inhibitors; 1,100 tested, 41% active; also: nearly all actives have a fitted effect of over 60% in size
A number is an active result; i = inactive; ? = inconclusive; nt = not tested or not shown; [ ] = another dose, or the depositor's remark. Most compounds without a hit are left out; they make up all but 1.8% or so of the library. Unless noted, calls follow the shape of the dose curve; as a rule, active = well fitted curve in the direction sought with a large enough effect; inconclusive = small, poorly fitted or top-dose-only effect, or another doubt; inactive = no such curve, though single readings can be large; an effect the other way counts as inactive or inconclusive.

SMILES	HEK293 tox	Pin1 inhibitor	Tb PFK inh-1	GLP-1R agonist	GLP1R inv ag	PGK inhibitor	TbPFK ATP	Tb PFK inh-2
O=C1NC(c2ccc(Cl)c([N+](=O)[O-])c2)Nc2ccccc21 (stereo not drawn)	i	i	21µM	i	?	i	24µM	13µM
O=C(N/N=C/c1ccc2c(c1)OCO2)C1COc2ccccc2O1 (stereo not drawn)	i	i	?	i	i	nt	19µM	21.3µM
CC1CCC(C(C)C)C(OC(=O)Cn2c(-c3ccccc3)[n+](C)c3ccccc32)C1 (stereo not drawn)	8.9µM	i	i	i	?	i	nt	nt
COc1ccc(C(=O)NCCn2cc(SCc3ccc(C(F)(F)F)cc3)c3ccccc32)cc1OC	i	?	nt	i	?	i	nt	nt
O=C(O)c1ccccc1C(=O)Nc1ccc(Br)c(C(F)(F)F)c1	i	i	?	i	i	i	i	i
CCOP(=O)(OCC)c1nc(-c2ccc(Br)cc2)oc1N1CCCCC1	i	i	i	i	8.9µM	nt	nt	nt
O=C(Nc1ccc2c(c1)OCO2)c1cccn(Cc2ccccc2)c1=O	i	i	nt	nt	i	i	nt	nt
CC(C)(C)c1ccc(-n2nc(C#N)c(Cl)cc2=O)cc1	?	?	i	i	?	i	nt	nt
CCC(Oc1ccccc1OC)C(=O)Nc1ccc2c(c1)OCCO2 (stereo not drawn)	i	i	i	i	?	i	nt	nt
Cc1c(Cl)cnc(NC(=O)COC(=O)c2ccc3ncsc3c2)c1Cl	i	i	?	i	i	i	i	?
NC(c1csc(Nc2ccc(C(F)(F)F)cn2)n1)C1CCCCC1 (stereo not drawn)	?	nt	nt	i	?	nt	nt	nt
COC(=O)c1cccc(-n2sc3ccccc3c2=O)c1	?	i	6.75µM	i	?	i	?	?
O=c1c2ccccc2nc(-c2ccccc2)n1-c1ccccc1	i	i	i	i	5µM	i	nt	nt
O=C1c2ccccc2C(=O)C1C(=O)C(c1ccccc1)c1ccccc1	nt	nt	nt	i	nt	nt	nt	nt
O=c1c2ccccc2sn1-c1ccc(F)cc1	i	i	3.38µM	i	i	i	i	?
O=C(NCCCN1CCCCCC1)c1ccc(CS(=O)(=O)Cc2ccccc2F)o1	i	i	?	i	i	i	i	?
CN1CCN(CCOC2c3ccccc3CSc3ccc(Cl)cc32)CC1 (stereo not drawn)	?	i	i	i	?	i	nt	nt
Nc1c(Cl)c(Cl)c(Cl)c(Cl)c1Cl	nt	nt	nt	i	nt	nt	nt	nt
COc1ccc(C=O)cc1O	i	i	i	i	i	i	nt	nt
CCCCCn1c(=O)c(C(=O)Nc2nc(CC(=O)OCC)cs2)c(O)c2ccccc21	i	i	i	i	i	i	nt	nt
COc1ccccc1OCCNC(=O)Cc1ccc(Cl)c(Cl)c1	i[7.66 µM]	i	?	i	i[7.66 µM]	i	?	?
COc1ccc(CN2C(=O)c3cccnc3C2O)cc1 (stereo not drawn)	i	i	26.9µM	i	i	?	?	?
O=[N+]([O-])c1ccc(Cl)c([N+](=O)[O-])c1	?	i	i	i	?	i	nt	nt
CC1CCCN(CCCNC(=O)c2ccc3c(c2)N(Cc2ccccc2F)C(=O)c2ccccc2S3(=O)=O)C1 (stereo not drawn)	?	i	i	i	?	i	nt	nt
O=c1c2ccccc2nc(-c2ccccc2)n1-c1cccc(O)c1	i	i	i	i	1µM	i	nt	nt
SMILES	HEK293 tox	Pin1 inhibitor	Tb PFK inh-1	GLP-1R agonist	GLP1R inv ag	PGK inhibitor	TbPFK ATP	Tb PFK inh-2
Nc1nc(N2CCN(c3cccc(Cl)c3)CC2)n[nH]1	i[7.66 µM]	i	26.9µM	i	i[7.66 µM]	i	?	i
c1ccc(Nc2c3c(nc4ccccc24)CCC3)cc1	?	i	i	i	11µM	i	nt	nt
CSc1cccc(NC(=O)C2CCN(C(=O)c3cnn(-c4ccccc4)c3-n3cccc3)CC2)c1	i	i	nt	nt	?	i	nt	nt
CCN(CC)c1ccc(C=C2C(=O)NC(=S)NC2=O)cc1	i	i	?	i	i	nt	nt	nt
Cc1ccc2c(c1)[C@@H]1CN(C)CC[C@H]1N2	nt	nt	nt	i	nt	nt	nt	nt
CN(CC(=O)Nc1ccc(Cl)c(C(F)(F)F)c1)C(=O)C1CC(=O)N(CCc2ccccc2)C1 (stereo not drawn)	?	i	i	i	?	i	nt	nt
CCC1CSC(=Nc2ccc(C)cc2)N1C(=O)CN1C(=O)NC2(CCCC2)C1=O (stereo not drawn)	?	i	i	i	?	i	nt	nt
Cc1nc2ccc(NC3=NCCCCC3)cc2s1	i	i	11µM	i	i	i	8.5µM	6.7µM
Clc1ccc2c(c1)C(OC1CN3CCC1CC3)c1ccccc1CS2 (stereo not drawn)	?	i	i	i	2.8µM	i	nt	nt
Oc1cc2c(cc1C(c1ccc(Cl)c(Cl)c1)N1CCCC1)OCO2 (stereo not drawn)	i	?	21µM	i	i	i	?	?
N=C1/C(=C/c2ccc(OC(=O)c3ccco3)cc2)C(=O)N=C2SC=CN12	i	i	i	i	i	i	nt	nt
Cc1cc(N2CCCCC2)nc2ccc(NC(=O)/C=C/c3ccc(OC(C)C)cc3)cc12	i	i	nt	nt	?	i	nt	nt
CCOC(=O)C1CCN(/C=C2/C(=O)NC(=O)N(Cc3ccco3)C2=O)CC1	i	i	?	i	i	?	?	?
Clc1cccc2c3c([nH]c12)CCNC3	i	i	?	i	i	i	?	?
C[C@@H]1CCCCO[C@@H](CN(C)Cc2ccc(C(F)(F)F)cc2)[C@@H](C)CN([C@H](C)CO)C(=O)c2cc(N(C)C)ccc2O1	?	nt	nt	i	?	i	nt	nt
CS(=O)(=O)N1Cc2ccccc2CC1C(=O)OCC(=O)Nc1ccc2ccccc2c1 (stereo not drawn)	i	i	?	i	i	i	?	i
CCCCc1nc2ccccc2c(=O)n1-c1ccc(O)cc1	i	i	i	i	2.2µM	i	nt	nt
CC1CCC(C(C)C)C(OC(=O)Cn2c(COc3ccccc3)[n+](C)c3ccccc32)C1 (stereo not drawn)	?	i	i	i	?	i	nt	nt
Oc1ccc2[nH]cc(CCCCN3CC=C(c4ccccc4)CC3)c2c1	nt	nt	nt	i	nt	nt	nt	nt
CC(=O)C1=C(O)C2(C)c3c(O)c(C)c(O)c(C(C)=O)c3OC2CC1=O (stereo not drawn)	i	nt	nt	i	?	i	nt	nt
COc1cc2c(cc1OC)[C@@]13CCN4CC5=CCOC6CC(=O)N2C1[C@H]6[C@@H]5C[C@@H]43 (stereo partly drawn)	nt	nt	nt	i	nt	nt	nt	nt
O=C(CCl)NCc1cc(-c2ccc(Cl)cc2)no1	?	i	i	i	?	i	nt	nt
